Reference: PubChem BioAssay (Tox21)
Records with an inconclusive call do not appear. Calls of active or inactive are those of the source. Unless noted, calls follow the shape of the dose curve; as a rule, active = well fitted curve in the direction sought with a large enough effect in the repeat runs; inconclusive = weak or mixed curves; inactive = no such curve, though single readings can be large; an effect the other way counts as inactive or inconclusive.

Assays:
[1] = qHTS assay to identify small molecule agonists of the sonic hedgehog signaling (Shh) pathway (AID 1259368; calls by dose curve;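 also: NIH/3T3-derived 3T3Gli1-Luc cells carrying a stable Gli1-driven firefly luciferase reporter; series mostly up to about 92 µM; nearly all actives have a fitted effect of over 15% in size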)
Procedure, shortened: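 3T3Gli1-Luc (NIH/3T3 clone, stable Gli1-Luc); 4 hr pre-incubation, then cpd in DMSO 24 hr, 37 C/5% CO2; luciferase reagent 30 min RT; luminescence.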

[2] = qHTS assay to identify small molecule antagonists of the sonic hedgehog signaling (Shh) pathway (AID 1259369; calls by dose curve; also: nearly all actives have a fitted effect of over 45% in size)
Procedure, shortened: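 3T3Gli1-Luc, conditioned-medium-stimulated, 24hr cpd, 37C/5% CO2; Gli1-driven firefly Luc luminescence after 30min RT with luciferase reagent. Cells plated 4hr before cpd.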

[3] = molecular target: Estrogen receptor beta (Homo sapiens) (UniProt Q92731); assay: qHTS assay to identify small molecule agonists of the estrogen receptor beta (ER-beta) signaling pathway (AID 1259377; active = well fitted activation curve with a large enough effect in the signal ratio in the repeat runs, not every such curve was filed as active; the % refers to the signal ratio)
Procedure, shortened: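 HEK293T ER-beta-UAS-bla; 2% charcoal-stripped FBS; cells pre-incubated 6 hr, compound 16 hr, 37C/5% CO2; LiveBLAzer B/G FRET substrate 2 h RT; fluorescence intensity read.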

[4] = molecular target: Estrogen receptor beta (Homo sapiens) (UniProt Q92731); assay: qHTS assay to identify small molecule antagonists of the estrogen receptor beta (ER-beta) signaling pathway (AID 1259378; active = well fitted inhibition curve with a large enough effect in the signal ratio in the repeat runs, not every such curve was filed as active; the % refers to the signal ratio)
Procedure, shortened: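 ER-beta-UAS-bla HEK293T (GripTite) cells in 2% charcoal-stripped FBS medium were preincubated 6 hr at 37C, dosed with compound, then stimulated with 1 nM E2 (final) for 16 hr; beta-lactamase reporter read by B/G FRET fluorescence after 2 hr substrate loading.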

[5] = qHTS assay to identify small molecule agonists of the androgen receptor (AR) signaling pathway in the presence of an antagonist - cell viability counter screen (AID 1259379);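 also: MDA-kb2 human breast cancer cells carrying an MMTV luciferase reporter; series mostly up to about 92 µM; nearly all actives have a fitted effect of over 25% in size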
Procedure, shortened: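 Cells: MDA-kb2 (MMTV-luc, AR and GR elements), 3,000/well, 5 hr settle. Added: nilutamide 3.0uM final, then compounds (15 conc.). Incubation: 16 hr, 37C, no CO2. Read-out: CellTiter-Fluor, 1 hr, fluorescence.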

[6] = qHTS assay to identify small molecule agonists of the estrogen receptor beta (ER-beta) signaling pathway - cell viability counter screen (AID 1259380); also: nearly all actives have a fitted effect of over 30% in size
Procedure, shortened: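 HEK293T ER-beta-UAS-bla; 2% CS-FBS; 6 hr pre-plate, 16 hr cpd at 37C/5% CO2; LiveBLAzer read first, then CellTiter-Glo 30 min RT, luminescence.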

[7] = qHTS assay to identify small molecule antagonists of the estrogen receptor beta (ER-beta) signaling pathway - cell viability counter screen (AID 1259382); also: series mostly up to about 92 µM; nearly all actives have a fitted effect of over 55% in size
Procedure, shortened: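 Cells: ER-beta-UAS-bla HEK293T, 2,000/well, 2% CS-FBS, 6 hr settle. Cpd + E2 (1nM final), 16 hr, 37C/5% CO2. Bla FRET substrate 2 hr RT, then CellTiter-Glo 30 min RT, luminescence.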

[8] = qHTS assay to identify small molecule agonists or antagonists of the thyroid stimulating hormone receptor (TSHR) signaling pathway - wild type cell line counter screen (AID 1259384; calls by dose curve)
Procedure, shortened: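 Wild-type HEK293 cells were plated 18 h at 37 C/5% CO2, pin-dosed with compound plus Ro20-1724 medium, held 30 min at room temperature, then given cAMP-d2 and anti-cAMP-cryptate; fluorescence was read after 1 h. Fifteen concentrations, triplicate.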

[9] = molecular target: Thyrotropin receptor (Homo sapiens) (UniProt P16473); assay: qHTS assay to identify small molecule antagonists of the thyroid stimulating hormone receptor (TSHR) signaling pathway (AID 1259385; calls by dose curve; also: nearly all actives have a fitted effect of over 20% in size)
Procedure, shortened: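 TSHR-HEK293 cells were plated and held 18 h at 37C/5% CO2, then given compound plus Ro20-1724 and stimulated with TSH at 1.5 ng/mL final. After 30 min at room temperature, cAMP was detected with cAMP-d2/anti-cAMP-cryptate (1 h) by fluorescence.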

[10] = qHTS assay to identify small molecule agonists of the estrogen receptor alpha (ER-alpha) signaling pathway in the presence of an antagonist - cell viability counter screen (AID 1259386);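 also: series mostly up to about 92 µM; cells exposed to compounds for 22 h at 37 °C before the viability read; nearly all actives have a fitted effect of over 30% in size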
Procedure, shortened: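 VM7Luc4E2, stripped-serum pre-culture 5 d; 24hr plating; +ICI-182,780 10.0nM final; cpds 15 conc, 22hr, 37C/5% CO2; CellTiter-Fluor added at 21hr, fluorescence 1hr later.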

[11] = molecular target: Progesterone receptor (Homo sapiens) (UniProt P06401); assay: qHTS assay to identify small molecule agonists of the progesterone receptor (PR) signaling pathway (AID 1346784; calls by dose curve; also: nearly all actives have a fitted effect of over 30% in size)
Procedure, shortened: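 Beta-lactamase reporter read-out: after 16 hr compound treatment at 37C and a further 2 hr at room temperature with LiveBLAzer B/G FRET substrate, fluorescence was measured in PR-UAS-bla HEK 293T cells grown in 2% charcoal-stripped serum.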

[12] = molecular target: Progesterone receptor (Homo sapiens) (UniProt P06401); assay: qHTS assay to identify small molecule antagonists of the progesterone receptor (PR) signaling pathway (AID 1346795; active = well fitted inhibition curve with a large enough effect in the signal ratio in the repeat runs, not every such curve was filed as active; the % refers to the signal ratio)
Procedure, shortened: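 Read-out is fluorescence from the LiveBLAzer B/G FRET substrate, cleaved by a UAS-controlled beta-lactamase in PR-UAS-bla HEK293T cells after 16 hr exposure to compound plus 1 nM promegestone (final), followed by 2 hr at room temperature.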

[13] = qHTS assay to identify small molecule antagonists of the progesterone receptor (PR) signaling pathway - cell viability counter screen (AID 1346798);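 also: HEK293T PR-UAS-bla cells stimulated with the agonist R5020; series mostly up to about 92 µM; nearly all actives have a fitted effect of over 50% in size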
Procedure, shortened: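 HEK293T PR-UAS-bla, 2% charcoal-stripped FBS; 4 hr pre-plate; cpd + R5020, 16 h 37C; LiveBLAzer read first; then CellTiter-Glo 30 min RT, luminescence.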

[14] = qHTS assay to identify small molecule antagonists of the TGF-beta/Smad signaling pathway - cell viability counter screen (AID 1346824); also: nearly all actives have a fitted effect of over 50% in size
Procedure, shortened: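 SBE-bla HEK 293T cells were plated overnight at 37 C, then given compounds in DMSO plus TGF-beta1 (added as 0.25 ng/mL solution) for 5 hr. After the bla read, CellTiter-Glo was added to the same wells and luminescence read after 30 min at room temperature.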

[15] = qHTS assay to identify small molecule agonists of the TGF-beta/Smad signaling pathway - cell viability counter screen (AID 1346829); also: top concentration of the series differs between compounds; nearly all actives have a fitted effect of over 45% in size
Procedure, shortened: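 In parallel with the Smad reporter read, viability of HEK 293T cells stably carrying SBE-bla is quantified by ATP luminescence following 5 hr compound treatment.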

[16] = qHTS assay to identify small molecule agonists of the TGF-beta/Smad signaling pathway (AID 1346859; active = well fitted activation curve with a large enough effect in the signal ratio in the repeat runs, not every such curve was filed as active; the % refers to the signal ratio; also: series mostly up to about 77 µM)
Procedure, shortened: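 SBE-bla HEK 293T, 4,000 cells/well, plated o/n; cpd in DMSO, 5 hr, 37 C/5% CO2; B/G FRET substrate 2 hr RT; ex 405, em 460/530 nm.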

[17] = qHTS assay to identify small molecule agonists of the progesterone receptor (PR) signaling pathway - cell viability counter screen (AID 1346799; calls by dose curve; also: nearly all actives have a fitted effect of over 45% in size)
Procedure, shortened: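 Luminescence from CellTiter-Glo, added after the beta-lactamase FRET read in the same wells, gave cytotoxicity in PR-UAS-bla HEK293T cells treated with compounds for 16 hr at 37C.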

[18] = molecular target: Thyrotropin-releasing hormone receptor (Homo sapiens) (UniProt P34981); assay: qHTS assay to identify small molecule antagonists of the thyrotropin-releasing hormone receptor (TRHR) signaling pathway (AID 1346877; active = well fitted inhibition curve with a large enough effect in the repeat runs, not every such curve was filed as active; also: series mostly up to about 51 µM)
Procedure, shortened: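 Intracellular calcium fluorescence, read kinetically every second over 3 min, reports TRH-evoked signalling in HEK293 cells carrying TRHR. Test compounds were added 5 min ahead of a 1 nM TRH challenge.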

[19] = molecular target: Estrogen receptor (Homo sapiens) (UniProt P03372); assay: qHTS assay to identify small molecule agonists of the estrogen receptor alpha (ER-alpha) signaling pathway in the presence of an antagonist (AID 1259383; calls by dose curve; also: top concentration of the series differs between compounds; nearly all actives have a fitted effect of over 15% in size)
Procedure, shortened: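 VM7Luc4E2, endog. ER-alpha + 4×ERE-luc; charcoal-stripped FBS, phenol red-free, 5 d; 24hr plating; +10.0nM ICI-182,780 (final); cpds 15 conc, 22hr, 37C/5% CO2; ONE-Glo luminescence.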

[20] = molecular target: Androgen receptor (Homo sapiens) (UniProt P10275); assay: qHTS assay to identify small molecule agonists of the androgen receptor (AR) signaling pathway in the presence of an antagonist (AID 1259381; calls by dose curve; also: nearly all actives have a fitted effect of over 15% in size)
Procedure, shortened: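 MDA-kb2 cells, 3,000/well, rested 5hr at 37C/0% CO2 → nilutamide 3.0uM final or buffer → compounds, 15 conc. → 16hr at 37C → ONE-Glo, 30min RT → luminescence.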

Measured: Potency

Progesterone receptor (Homo sapiens), sequence (P06401 whole entry, looked up): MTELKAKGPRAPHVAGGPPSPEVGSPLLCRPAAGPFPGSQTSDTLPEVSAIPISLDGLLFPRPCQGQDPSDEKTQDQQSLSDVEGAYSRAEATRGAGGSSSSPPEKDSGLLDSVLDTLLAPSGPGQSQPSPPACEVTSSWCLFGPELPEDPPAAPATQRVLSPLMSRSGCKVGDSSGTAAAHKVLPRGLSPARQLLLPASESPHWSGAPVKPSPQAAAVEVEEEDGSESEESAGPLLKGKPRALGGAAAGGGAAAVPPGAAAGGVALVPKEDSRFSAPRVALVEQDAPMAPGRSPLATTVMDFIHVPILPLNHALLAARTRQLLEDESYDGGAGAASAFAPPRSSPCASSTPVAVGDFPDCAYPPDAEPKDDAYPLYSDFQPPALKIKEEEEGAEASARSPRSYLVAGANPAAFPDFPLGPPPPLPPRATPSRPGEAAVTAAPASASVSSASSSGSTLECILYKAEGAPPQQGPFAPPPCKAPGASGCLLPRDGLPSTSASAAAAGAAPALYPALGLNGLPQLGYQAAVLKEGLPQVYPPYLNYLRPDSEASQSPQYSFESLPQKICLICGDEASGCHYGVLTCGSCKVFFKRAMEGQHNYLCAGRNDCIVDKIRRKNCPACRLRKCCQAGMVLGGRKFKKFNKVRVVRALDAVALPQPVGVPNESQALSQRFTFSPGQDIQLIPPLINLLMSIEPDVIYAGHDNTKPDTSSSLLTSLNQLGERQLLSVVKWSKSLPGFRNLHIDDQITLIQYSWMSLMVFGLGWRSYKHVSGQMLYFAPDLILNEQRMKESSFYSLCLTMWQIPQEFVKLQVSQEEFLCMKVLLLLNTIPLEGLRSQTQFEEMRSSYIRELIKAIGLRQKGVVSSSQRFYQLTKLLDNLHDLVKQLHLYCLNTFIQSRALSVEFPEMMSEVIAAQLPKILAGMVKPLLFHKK
Thyrotropin-releasing hormone receptor (Homo sapiens), sequence (P34981 whole entry, looked up): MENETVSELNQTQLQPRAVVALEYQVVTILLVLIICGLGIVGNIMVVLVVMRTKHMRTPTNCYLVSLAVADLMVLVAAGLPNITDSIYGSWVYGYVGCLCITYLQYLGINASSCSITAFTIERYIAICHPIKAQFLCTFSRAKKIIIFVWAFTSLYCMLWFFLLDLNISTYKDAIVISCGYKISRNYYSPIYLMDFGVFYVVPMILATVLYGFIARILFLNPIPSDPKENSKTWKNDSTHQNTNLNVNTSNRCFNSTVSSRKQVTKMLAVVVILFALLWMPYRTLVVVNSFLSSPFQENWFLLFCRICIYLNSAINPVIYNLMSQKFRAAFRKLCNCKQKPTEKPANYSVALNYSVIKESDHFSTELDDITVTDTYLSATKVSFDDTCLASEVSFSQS
Thyrotropin receptor (Homo sapiens), sequence (P16473 whole entry, looked up): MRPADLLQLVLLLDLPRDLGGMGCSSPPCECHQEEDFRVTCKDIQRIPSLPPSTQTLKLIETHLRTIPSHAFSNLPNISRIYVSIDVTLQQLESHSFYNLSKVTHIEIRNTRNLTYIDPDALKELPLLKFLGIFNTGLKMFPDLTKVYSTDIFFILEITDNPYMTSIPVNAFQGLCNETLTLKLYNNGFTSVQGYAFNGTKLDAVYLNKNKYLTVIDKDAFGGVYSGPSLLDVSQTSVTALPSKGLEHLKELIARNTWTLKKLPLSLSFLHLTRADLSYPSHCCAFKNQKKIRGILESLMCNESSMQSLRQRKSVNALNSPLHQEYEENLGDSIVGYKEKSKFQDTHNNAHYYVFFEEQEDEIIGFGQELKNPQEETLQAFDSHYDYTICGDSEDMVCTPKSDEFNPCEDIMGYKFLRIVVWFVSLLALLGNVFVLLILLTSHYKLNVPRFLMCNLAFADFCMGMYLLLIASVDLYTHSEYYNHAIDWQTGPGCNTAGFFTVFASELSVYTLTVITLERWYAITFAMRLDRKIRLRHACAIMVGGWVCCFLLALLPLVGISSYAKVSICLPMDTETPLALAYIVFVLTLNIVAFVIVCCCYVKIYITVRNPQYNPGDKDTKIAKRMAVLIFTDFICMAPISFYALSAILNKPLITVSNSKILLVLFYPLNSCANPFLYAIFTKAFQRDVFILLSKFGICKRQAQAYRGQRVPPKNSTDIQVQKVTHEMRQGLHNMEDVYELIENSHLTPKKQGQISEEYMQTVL
Estrogen receptor beta (Homo sapiens), sequence (Q92731 whole entry, looked up): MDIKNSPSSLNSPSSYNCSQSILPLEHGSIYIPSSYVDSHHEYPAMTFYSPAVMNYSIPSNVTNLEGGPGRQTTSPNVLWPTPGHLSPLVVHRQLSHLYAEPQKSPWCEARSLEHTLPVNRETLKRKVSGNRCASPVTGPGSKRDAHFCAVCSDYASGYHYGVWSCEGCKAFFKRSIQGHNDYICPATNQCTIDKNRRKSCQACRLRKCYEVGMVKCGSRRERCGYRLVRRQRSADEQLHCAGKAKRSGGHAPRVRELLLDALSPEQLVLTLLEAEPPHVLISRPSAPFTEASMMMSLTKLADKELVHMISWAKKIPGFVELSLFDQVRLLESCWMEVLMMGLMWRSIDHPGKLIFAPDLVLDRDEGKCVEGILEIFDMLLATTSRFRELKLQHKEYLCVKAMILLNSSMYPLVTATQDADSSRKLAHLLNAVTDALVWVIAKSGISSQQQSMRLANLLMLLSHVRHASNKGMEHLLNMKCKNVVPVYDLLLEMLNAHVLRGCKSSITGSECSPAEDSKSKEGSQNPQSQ
Estrogen receptor (Homo sapiens), sequence (P03372 whole entry, looked up): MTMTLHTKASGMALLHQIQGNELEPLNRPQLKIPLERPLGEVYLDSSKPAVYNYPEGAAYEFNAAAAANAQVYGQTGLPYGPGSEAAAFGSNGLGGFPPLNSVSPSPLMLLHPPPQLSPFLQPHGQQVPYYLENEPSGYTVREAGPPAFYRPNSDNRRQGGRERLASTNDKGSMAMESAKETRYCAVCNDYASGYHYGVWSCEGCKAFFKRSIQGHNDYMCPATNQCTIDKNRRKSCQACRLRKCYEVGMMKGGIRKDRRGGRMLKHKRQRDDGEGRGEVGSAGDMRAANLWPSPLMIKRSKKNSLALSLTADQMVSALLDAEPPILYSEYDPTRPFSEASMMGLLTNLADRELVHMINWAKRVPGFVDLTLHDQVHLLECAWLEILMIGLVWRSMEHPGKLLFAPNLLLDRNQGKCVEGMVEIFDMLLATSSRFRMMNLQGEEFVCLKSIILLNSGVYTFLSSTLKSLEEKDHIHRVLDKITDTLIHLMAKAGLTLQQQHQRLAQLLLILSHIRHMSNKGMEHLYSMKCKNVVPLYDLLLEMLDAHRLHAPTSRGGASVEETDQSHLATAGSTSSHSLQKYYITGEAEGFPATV
Androgen receptor (Homo sapiens), sequence (P10275 whole entry, looked up): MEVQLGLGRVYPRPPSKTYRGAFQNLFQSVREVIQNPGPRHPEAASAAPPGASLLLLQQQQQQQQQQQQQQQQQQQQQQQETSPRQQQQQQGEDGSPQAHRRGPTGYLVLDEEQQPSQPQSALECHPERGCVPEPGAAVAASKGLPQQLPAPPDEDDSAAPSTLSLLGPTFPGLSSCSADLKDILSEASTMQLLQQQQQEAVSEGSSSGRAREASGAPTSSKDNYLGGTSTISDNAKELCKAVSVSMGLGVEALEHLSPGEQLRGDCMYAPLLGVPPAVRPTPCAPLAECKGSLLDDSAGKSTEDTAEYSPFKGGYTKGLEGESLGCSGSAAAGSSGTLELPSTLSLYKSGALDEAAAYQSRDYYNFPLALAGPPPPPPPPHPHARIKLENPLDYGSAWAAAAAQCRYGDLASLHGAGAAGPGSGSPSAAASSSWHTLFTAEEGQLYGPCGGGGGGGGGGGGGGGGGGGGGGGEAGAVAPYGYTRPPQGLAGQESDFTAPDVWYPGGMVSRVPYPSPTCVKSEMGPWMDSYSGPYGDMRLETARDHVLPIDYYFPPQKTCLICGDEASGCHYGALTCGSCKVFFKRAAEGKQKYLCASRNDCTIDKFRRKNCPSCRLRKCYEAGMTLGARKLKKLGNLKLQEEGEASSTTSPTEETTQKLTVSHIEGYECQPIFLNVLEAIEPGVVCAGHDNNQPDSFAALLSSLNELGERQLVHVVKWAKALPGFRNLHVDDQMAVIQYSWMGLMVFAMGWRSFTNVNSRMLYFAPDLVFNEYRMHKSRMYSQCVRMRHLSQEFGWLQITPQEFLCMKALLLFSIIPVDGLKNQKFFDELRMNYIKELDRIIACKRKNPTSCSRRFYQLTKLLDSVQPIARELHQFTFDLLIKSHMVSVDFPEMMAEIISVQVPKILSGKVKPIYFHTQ

CC(=O)NCCO
not listed: [17] | [18] | [19] | [20]
inactive: all other assays above

COc1ccc(C2C(=O)c3ccccc3C2=O)cc1
not listed: [8] | [9] | [19] | [20]
inactive: all other assays above

CC(C)C1CCC(C(=O)N[C@H](Cc2ccccc2)C(=O)O)CC1 (stereo not given in full)
not listed: [18] | [19] | [20]
inactive: all other assays above

CCCCCCC(O)CCOC(C)=O (stereo not given)
not listed: [9] | [15] | [20]
inactive: all other assays above

Cc1cc(CCCOc2c(C)cc(-c3noc(C(F)(F)F)n3)cc2C)on1
not listed: [9] | [12] | [13] | [17] | [19]
inactive: all other assays above

[Cl][Nd]([Cl])[Cl]
not listed: [12] | [14] | [20]
inactive: all other assays above

CCCC(=O)OC(=O)CCC
not listed: [14] | [18] | [19] | [20]
inactive: all other assays above

CC[C@H]1OC(=O)[C@H](C)[C@@H](O[C@H]2C[C@@](C)(OC)[C@@H](O)[C@H](C)O2)[C@H](C)[C@@H](O[C@@H]2O[C@H](C)C[C@H](N(C)C)[C@H]2O)[C@](C)(O)C[C@@H](C)C(=O)[C@H](C)[C@@H](O)[C@]1(C)O
not listed: [6] | [18] | [19] | [20]
inactive: all other assays above
